TDP1 cell noCPT: qHTS for Inhibitors of human tyrosyl-DNA phosphodiesterase 1 (TDP1): qHTS in cells in absence of CPT; DT40 Tdp1-/- hTDP1 cells, no CPT, ATP luminescence, 48 h; Potency, µM (titrated, usually from 46.2 µM), for inactives: top-dose activity change, negative = growth inhibition, usual class: inhibitors; 15% of 420,000 active; also: potency is read from the fitted curve at half-maximal effect; % is scaled to controls: 0 for no effect and ±100 for the full control effect; nearly all actives have a fitted effect of over 55% in size
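Readout: luminescence from CellTiter-Glo after 30 min in the dark at RT. Cells: DT40 Tdp1-/- with stable hTDP1, 400/well. Exposure: compounds alone, ≥48 hr, 37 °C.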
TDP1 block: qHTS Assay for Inhibitors of Tyrosyl-DNA Phosphodiesterase (TDP1); Tyrosyl-DNA phosphodiesterase 1 (Homo sapiens), Q9NUW8; recombinant TDP1, AlphaScreen DNA substrate cleavage; Potency, µM (top dose mostly 130 µM), for inactives: top-dose activity change, negative = inhibition, actives largely listed as inhibitors; 0.28% of 350,000 active; also: potency is read from the fitted curve at half-maximal effect; % is scaled to controls: 0 for no effect and ±100 for the full control effect; nearly all actives have a fitted effect of over 40% in size
Target sequence (Q9NUW8 whole entry, looked up): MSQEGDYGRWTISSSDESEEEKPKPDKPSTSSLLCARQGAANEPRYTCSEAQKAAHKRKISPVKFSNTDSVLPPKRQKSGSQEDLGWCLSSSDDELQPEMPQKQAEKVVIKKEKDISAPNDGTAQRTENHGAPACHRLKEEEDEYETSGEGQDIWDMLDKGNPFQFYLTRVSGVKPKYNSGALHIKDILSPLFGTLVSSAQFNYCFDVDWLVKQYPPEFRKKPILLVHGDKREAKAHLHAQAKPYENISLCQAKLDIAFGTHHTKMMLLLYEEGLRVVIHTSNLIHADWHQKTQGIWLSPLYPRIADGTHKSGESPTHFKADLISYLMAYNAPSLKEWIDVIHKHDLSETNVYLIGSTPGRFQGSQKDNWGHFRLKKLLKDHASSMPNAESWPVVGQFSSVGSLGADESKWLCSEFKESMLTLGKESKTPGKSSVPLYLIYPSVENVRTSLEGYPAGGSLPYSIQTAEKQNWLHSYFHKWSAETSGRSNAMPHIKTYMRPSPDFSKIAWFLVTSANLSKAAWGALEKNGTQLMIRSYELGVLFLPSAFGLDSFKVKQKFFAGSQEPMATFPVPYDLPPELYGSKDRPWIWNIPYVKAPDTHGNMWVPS
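Recombinant E. coli-expressed Tdp1 (1 nM) preincubated with compound 15 min at RT, then 5'-biotin/3'-phosphotyrosine-FITC DNA substrate (15 nM) added for 5 min. AlphaScreen beads (10 ug/ml) added, 10 min RT; tyrosine-FITC cleavage read as signal loss.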
DT40 TDP1 CPT: qHTS for Inhibitors of human tyrosyl-DNA phosphodiesterase 1 (TDP1): qHTS in cells in presence of CPT | chicken DT40 Tdp1-/-;hTDP1 cells + 20 nM CPT, ATP luminescence, 48 h | Potency, µM (highest dose often 46.2 µM), for the others: top-dose activity change, negative = growth inhibition, actives largely listed as inhibitors | 12% of 420,000 active; also: potency is read from the fitted curve at half-maximal effect; % is scaled to controls: 0 for no effect and ±100 for the full control effect; nearly all actives have a fitted effect of over 55% in size
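Chicken DT40 Tdp1-/- cells complemented with human TDP1, 400 cells/well, exposed to compounds plus 20 nM camptothecin for at least 48 h at 37 C; viability read as ATP content by CellTiter-Glo luminescence.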
uPA generation: qHTS for Inhibitors of Cell Surface uPA Generation; cell surface uPA generation assay, qHTS; Potency, µM (series often up to 38.3 µM), inactives show at the top dose activity change, negative = inhibition, usual class: inhibitors; 0.31% of 330,000 active; active = well fitted inhibition curve with a large enough effect; inconclusive = small, poorly fitted or top-dose-only effect; inactive = no such curve, though single readings can be large or run the other way; tested in mouse RAW 264.7 cells; also: potency is read from the fitted curve at half-maximal effect; % is scaled to controls: 0 for no effect and ±100 for the full control effect; nearly all actives have a fitted effect of over 55% in size
miR-21 reporter: qHTS Assay for Modulators of miRNAs and/orActivators of miR-21. HeLa miR-21 FLuc reporter, luciferase, 48 h. Potency, µM (highest dose often 38.3 µM), for the others: at the highest dose activity change, positive = activation, most hits filed as activators. 340,000 tested, under 10 active;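 also: % of control where 0% means no effect; miR-21 action dims this reporter so a rising signal means less miR-21 action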
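Luminescence from a firefly luciferase reporter carrying a miR-21 binding site downstream, stably expressed under a CMV promoter in HeLa cells that make miR-21 endogenously, reports miRNA modulation after 48 h compound exposure up to approximately 40uM final.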
An asterisk follows results filed as active; u = inconclusive; x = not tested or not shown; [ ] = dose if it differs, or a comment. Compounds with a hit are over-represented: about 16% of the library has one in this group of screens. Unless noted, calls follow the shape of the dose curve; as a rule, active = well fitted curve in the direction sought with a large enough effect; inconclusive = small, poorly fitted or top-dose-only effect, or another doubt; inactive = no such curve, though single readings can be large; an effect the other way counts as inactive or inconclusive.

SMILES	TDP1 cell noCPT	TDP1 block	DT40 TDP1 CPT	uPA generation	miR-21 reporter
O=C(Nc1ccccc1)c1ccc2nc(-c3ccco3)c(-c3ccco3)nc2c1	23µM*	0%	21µM*	x	11%
CCC(C)(C)n1nnnc1CN1CCC(NC(=O)c2ccc(Br)cc2)CC1	21µM*	2%	u	1%	9%
COc1ccc(Br)cc1/C=C/C(=O)NC(=S)Nc1ccc(CN2CCOCC2)cc1	16µM*	8%	16µM*	u	1%
CCCCNc1c(-c2ccc(Sc3ccc(OC)cc3)cc2)nc2cc(C)ccn12	-86%	5%	u	u	x
CC(C)CC(=O)C1CCCN(C(=O)c2ccc3oc(Cc4ccccc4)nc3c2)C1 (centres undefined)	23µM*	2%	23µM*	-5%	12%
Cc1ccc(C(=O)Nc2ccncc2)cc1[N+](=O)[O-]	0.73µM*	4%	u	-1%	4%
COc1ccc(Nc2nnc(-c3cc4cc(Cl)ccc4oc3=O)s2)cc1	7%	-3%[12.3 µM]	14%	x	-3%
COc1ccc(N2CCN(C(=O)C(=O)c3cc(OC)c4ccccc4c3)CC2)cc1	21µM*	x	23µM*	x	x
Cc1c(C(=O)O)sc2nc3n(c(=O)c12)CCCCC3	-3%	1%	3%	0%	-2%
CN(C)N=Nc1nc2c(c(=O)n(C)c(=O)n2C)n1C	-21%	5%	6%	3%	6%
S=C(NN=C1CCCCCC1)Nc1ccc(Cl)cc1	29µM*	5%	29µM*	-18%	-1%
COc1ccc(S(=O)(=O)NCC2CCCN(C(=O)CCSC)C2)cc1 (centres undefined)	-23%	x	-10%	9%	1%
CCN1CCN(c2ccc(S(=O)(=O)N3CCCCC3)cc2NC(=O)Cc2ccc(OC)cc2)CC1	u	2%	-30%	2%	2%
COc1ccc(CNC(=O)c2cc3c(-c4ccc(Cl)cc4)nn(C)c3s2)cc1	u	-9%	u	x	7%
Cc1ccccc1Nc1nc(-c2sc(NC(=O)c3ccco3)nc2C)cs1	u	7%	u	4%	-12%
O=C(Nc1nc(-c2cccc([N+](=O)[O-])c2)cs1)C(c1ccccc1)c1ccccc1	u	6%	u	5%	3%
Cc1ccc2nc(SCC(=O)N/N=C/c3ccco3)cc(C)c2c1	-16%	7%	-14%	8%	4%
Oc1c(N=NC(=S)Nc2ccccc2F)c2ccccc2n1Cc1ccc(F)cc1	2.3µM*	14%	5.2µM*	u	17%
CC(C)OC(=O)c1cc2c(OC[C@@H](O)CNC(C)(C)C)cccc2[nH]1	x	9%[56.1 µM]	x	x	x
Cc1cc(C)cc(-n2ncc3c2CCCC3NC(=O)CN2CCCCC2=O)c1 (centres undefined)	2%	x	-1%	15%	x
Cc1[nH]n(-c2ccccc2)c(=O)c1C(c1cc(Cl)ccc1O)c1c(C)[nH]n(-c2ccccc2)c1=O	u	-7%[12.3 µM]	-19%	x	-1%
COc1cc(C#N)ccc1OCC(=O)Nc1cccc(S(=O)(=O)N(C)c2ccccc2)c1	18µM*	x	12µM*	x	x
Cc1ccc(CN(C)C(=O)c2ccc(S(=O)(=O)N3CCCCCC3)cc2)o1	u	11%	u	-6%	x
O=C(NCc1ccc(F)cc1)c1ccccc1OCc1ccccc1	u	0%	-7%	-2%	13%
COc1cc2c(NC3CCN(C)CC3)nc(N3CCCN(C)CC3)nc2cc1OCc1ccccc1	2.8µM*	x	2.8µM*	x	x
SMILES	TDP1 cell noCPT	TDP1 block	DT40 TDP1 CPT	uPA generation	miR-21 reporter
CCC1(c2ccc(F)cc2)NC(=O)N(CC(=O)N2c3ccccc3CC2C)C1=O (centres undefined)	u	2%	u	12%	x
O=C(COc1ccc(Br)cc1)N(Cc1ccco1)C1CCS(=O)(=O)C1 (centres undefined)	3%	3%	-18%	-3%	-1%
Cc1nn2c(NCc3ccccn3)c3c(nc2c1-c1ccccc1)CCC3	4.6µM*	x	2.6µM*	3%	25%
CC(OCC(O)CN1CCN(S(=O)(=O)c2ccc(Cl)cc2)CC1)c1ccc(Cl)cc1 (centres undefined)	10µM*	x	12µM*	x	x
Cc1ccc(COC(=O)c2cc(S(=O)(=O)N3CCOCC3)ccc2C)cc1	u	-8%[56.1 µM]	u	-10%	x
COc1cc(C(=O)NCC(=O)Nc2c(C)cccc2C)ccc1OCC(=O)N1CCOCC1	2%	2%	0%	2%	x
CC(C)(C)n1cnc2cc(NC(=O)c3ccco3)ccc21	-17%	x	5%	-12%	-44%
CCCn1c(SCC(=O)NC(=O)NCc2ccco2)n[nH]c1=O	x	45µM*	x	x	-1%
CCOc1ccc(C2CC(c3cccc(Cl)c3)n3nc(N)nc3N2)cc1 (centres undefined)	16µM*	3%	7.3µM*	29%	-10%
COc1ccccc1CN(C)C(=O)c1cc(-c2cc(OC)c(OC)c(OC)c2)nc2ccccc12	10µM*	-5%	23µM*	1%	18%
CC1CCc2sc(C(=O)NCc3ccccn3)cc2C1 (centres undefined)	16µM*	x	18µM*	-2%	x
Cc1nn2c(NCc3ccccn3)cc(C(C)(C)C)nc2c1-c1ccccc1	u	x	u	-14%	1%
O=c1[nH]c(-c2ccccc2)ncc1Oc1ccccc1	11%	x	-4%	-10%	x
Cc1cc(NCc2ccccc2)nc(-c2ccccc2O)n1	u	-6%	u	-11%	-12%
O=C(Nc1cccnc1)c1ccc(Oc2ccccc2)cc1	u	0%	23µM*	-2%	-2%
CC(C)OC(=O)CSc1nc(N)c(C#N)cc1C#N	u	-8%	1%	-1%	-71%
CCOc1ccc(C(=S)NC2CCCCC2)cc1OCC	4.6µM*	7%	u	4%	-18%
Cc1nc(-c2ccc(S(=O)(=O)NCc3ccc(OC(C)C)cc3)cc2)co1	26µM*	9%	u	x	4%
O=C(CSc1nc(=O)n2ccccc2n1)N1CCC(Cc2ccccc2)CC1	u	x	u	-7%	x
CCOC(=O)C1=NN2C(O)C3(C)CC(C(=O)OCC)=NN3C(O)C2(C)C1 (centres undefined)	-7%	x	2%	x	x
Cc1cc(NC(=O)c2cc(-c3ccncc3)nc3c(C)cccc23)no1	2.9µM*	-9%	4.1µM*	-13%	u
COc1ccccc1N1CCN(c2ccc3c(c2)S(=O)(=O)c2cccc(C(=O)NCC4CC4)c2C3=O)CC1	7.3µM*	x	18µM*	x	x
